Values joined by “and” are separate entries in the source; they are usually repeats but may differ in a detail not shown here. Equal entries are not always repeated. Results filed as inconclusive are left out. Active and inactive are the calls of the source. Unless noted, calls follow the shape of the dose curve; as a rule, active = well fitted curve in the direction sought with a large enough effect; inconclusive = small, poorly fitted or top-dose-only effect, or another doubt; inactive = no such curve, though single readings can be large; an effect the other way counts as inactive or inconclusive.

Assay [1] in a line: qHTS to identify inhibitors of the type 1 interferon - major histocompatibility complex class I in skeletal muscle: primary screen against the NCATS Mechanism Interrogation Plate v5.0 (MIPE) Libary (AID 1347411). Also: nearly all actives have a fitted effect of over 65% in size. Also: potency is read from the fitted curve at half-maximal effect. A digest of the protocol:
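Luminescence from CRISPR HiBit-tagged endogenous HLA-B in human myoblasts reported MHC class I level after 24 h of IFN-beta (4 ng/ml) plus compound. Compounds ran as 11-point 1:3 series, top 46 uM final.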
On the technique in general: Quantitative high-throughput screening tests each substance at several concentrations.

Assay [2] concerns the target Calcium and integrin-binding protein 1 (Homo sapiens) (UniProt Q99828). Put plainly: Primary qHTS for Identification of Calcium Integrin Binding Protein 1 (CIB1) Competitor (AID 1508620).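 Also: GST tagged CIB1 binding a fluorescein labelled alphaIIb integrin peptide tracer; top concentration of the series differs between compounds.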 In short, it runs like this: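 CIB1-GST (1 uM final) and compound incubated 15 min at room temperature before adding FITC-alphaIIb peptide tracer (100 nM final). Competition for binding read by fluorescence polarization (ex 480, em 540) after another 15 min at room temperature.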

The target of assay [3] is Cytochrome P450 2C9 (Homo sapiens) (UniProt P11712). Put plainly: Cytochrome P450 family 2 subfamily C member 9 (CYP2C9) small molecule antagonists: luciferase biochemical (cell-free) qHTS assay (AID 1645842; active = well fitted curve in the direction sought with a large enough effect in the repeat runs; an effect the other way counts as inactive or inconclusive; also: nearly all actives have a fitted effect of over 55% in size; also: potency is read from the fitted curve at half-maximal effect). A digest of the protocol:
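P450-Glo CYP2C9 system: proluciferin substrate with enzyme in mix containing 0.4% BSA, 10 min at room temperature, then NADPH regeneration solution added and incubated 1 h at 37C. Detection reagent stopped reaction; luminescence read after 20 min as RLU.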

Assay [4] in a line: Primary qHTS for inhibitors of nuclear receptor binding SET domain protein 2 (NSD2) in an isogenic RCH-ACV NSD2 p.E1099K mutant (9B) (AID 1645876). Also: nearly all actives have a fitted effect of over 70% in size. Also: potency is read from the fitted curve at half-maximal effect.
Assay [5] can be described thus: qHTS for inhibitors of adenylyl cyclases using a fission yeast platform: a pilot screen against the NCATS LOPAC library (AID 1347410). In short, it runs like this:
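S. pombe CHP2027 (AC9-GNAS-PDE4D2) carrying PKA-repressed fbp1-GFP, incubated 18 h at 30C in EMM with LOPAC compounds at up to 57 uM. GFP gain-of-signal read by laser scanning cytometry; DMSO negative control.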

In assay [6] the target is Calcium and integrin-binding protein 1 (Homo sapiens) (UniProt Q99828). Put plainly: Validation qHTS for Identification of Calcium Integrin Binding protein 1 (CIB1) Competitor (AID 1508618). A digest of the protocol: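 Displacement of FITC-alphaIIb peptide (100 nM) from CIB1-GST (1 uM) is monitored by polarization in quantitative HTS format; buffer carries 5 mM CaCl2 and 125 mM NaCl at pH 7.4, incubations are at room temperature.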
Calcium and integrin-binding protein 1 (Homo sapiens), sequence (Q99828 whole entry, looked up): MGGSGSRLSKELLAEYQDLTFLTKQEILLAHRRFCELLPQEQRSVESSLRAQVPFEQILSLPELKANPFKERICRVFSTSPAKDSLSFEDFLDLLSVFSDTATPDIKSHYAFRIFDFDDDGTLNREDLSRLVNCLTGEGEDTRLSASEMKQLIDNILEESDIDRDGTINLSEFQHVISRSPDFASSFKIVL

The target in another assay is Papain (Carica papaya) (UniProt P00784). Put plainly: Primary qHTS assay for inhibitors of the protease papain (AID 1645873).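 Also: papain turnover of Z-FR-AMC read as the AMC fluorescence gain over 10 min; series mostly up to about 50 µM.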
Papain (Carica papaya), sequence (P00784 whole entry, looked up): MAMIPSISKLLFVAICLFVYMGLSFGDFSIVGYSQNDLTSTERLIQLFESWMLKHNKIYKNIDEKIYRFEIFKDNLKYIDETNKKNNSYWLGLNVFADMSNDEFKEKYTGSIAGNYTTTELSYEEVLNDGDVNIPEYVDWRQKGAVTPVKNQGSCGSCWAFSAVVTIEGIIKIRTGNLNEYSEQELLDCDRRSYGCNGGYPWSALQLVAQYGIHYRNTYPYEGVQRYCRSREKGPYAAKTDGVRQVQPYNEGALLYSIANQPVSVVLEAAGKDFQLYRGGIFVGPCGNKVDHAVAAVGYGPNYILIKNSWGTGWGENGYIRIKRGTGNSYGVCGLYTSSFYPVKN
Assay [7] concerns the target Cytochrome P450 2D6 (Homo sapiens) (UniProt P10635). Put plainly: Cytochrome P450 family 2 subfamily D member 6 (CYP2D6) small molecule antagonists: luciferase biochemical (cell-free) qHTS assay (AID 1645840; active = well fitted curve in the direction sought with a large enough effect in the repeat runs; an effect the other way counts as inactive or inconclusive; also: nearly all actives have a fitted effect of over 55% in size; also: potency is read from the fitted curve at half-maximal effect). In short, it runs like this: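 P450-Glo CYP2D6 system: proluciferin substrate converted by enzyme to luciferin, read by luminescence proportional to activity. Enzyme-substrate mix with compound 10 min at room temperature, then NADPH regeneration 1 h before detection reagent.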

Assay [8] can be described thus: qHTS to identify inhibitors of the type 1 interferon - major histocompatibility complex class I in skeletal muscle: primary screen against the NCATS Pharmaceutical Collection (AID 1347407).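 Also: luminescence of HiBiT knocked into endogenous HLA-B as interferon-induced MHC class I level.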 In short, it runs like this: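 Immortalized human myoblasts (C25cl48) with HiBiT knocked into endogenous HLA-B*08:01 were stimulated with 4.0 ng/ml IFN-beta and treated with compounds ([…] top 46 uM) for 24 hrs at 37 C. HiBiT lytic luminescence read.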

For assay [9], the target named is Protein phosphatase 1D (Homo sapiens) (UniProt O15297). Put plainly: RapidFire Mass Spectrometry qHTS Assay for Modulators of WT P53-Induced Phosphatase 1 (WIP1) (AID 1347424).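 Also: amount of dephosphorylated VEPPL-S-QETFS peptide product formed by WIP1; series mostly up to about 63 µM.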 In short, it runs like this:
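RapidFire mass spectrometry measured dephosphorylated peptide after 5 min room-temperature reaction of 2 uM VEPPL-pS-QETFS with 10 nM WIP1 (50 mM Tris-HCl pH 7.5, 30 mM MgCl2, 0.1 mM EGTA, BSA), following 1 hr compound preincubation; 1 uM isotope-labelled product standard.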

The target is the same in assay [10]. Put plainly: Rhodamine-PBP qHTS Assay for Modulators of WT P53-Induced Phosphatase 1 (WIP1) (AID 1347425). A digest of the protocol: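 5 nM WIP1 + 10 uM Rh-PBP, 50 mM Tris pH 7.5, 30 mM MgCl2, 1 mM TCEP, 0.1 mM EGTA, BSA; cpds pinned, 1 hr RT; + 10 uM phosphopeptide; fluorescence 1-min reads x 11 min; delta = f1 - f0.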
Assay [11] can be described thus: Primary qHTS for inhibitors of La Crosse Virus (LACV) - induced cell death in SH-SY5Y cells (AID 1508616).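 Also: top concentration of the series differs between compounds; higher means more rescue of cells from virus-induced death.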 A digest of the protocol: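 Rescue of virus-induced death was read as ATPLite luminescence after 6 days at 37C, scaled between DMSO wells with LACV and without virus. Cells were SH-SY5Y, 6000/well, infected at 0.01 MOI after compound addition.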
Assay [12] in a line: A High-Content qHTS Against Drug Library for the Identification of Small Molecules that Inhibit DYT1 Early Onset Primary Dystonia-Associated Cell Pathology (AID 1645839; calls by dose curve; also: series mostly up to about 46 µM). A digest of the protocol:
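High-content imaging quantified EGFP-TorsinA mislocalization in HEK293-derived cells inducibly expressing DYT1 mutant torsinA, after 48 h exposure to compound given together with tetracycline induction. Cell count served as a toxicity channel alongside %pathology.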

Assay [13] concerns the target Cytochrome P450 3A4 (Homo sapiens) (UniProt P08684). Put plainly: Cytochrome P450 family 3 subfamily A member 4 (CYP3A4) small molecule antagonists: luciferase qHTS assay (AID 1645841; active = well fitted curve in the direction sought with a large enough effect in the repeat runs; an effect the other way counts as inactive or inconclusive; also: potency is read from the fitted curve at half-maximal effect; nearly all actives have a fitted effect of over 45% in size). A digest of the protocol:
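Luminescent CYP3A4 activity readout: compounds plus enzyme-substrate mix 10 min at room temperature, reaction started with NADPH regenerating system for 1 h, stopped with detection reagent, read after 20 min. Ketoconazole served as control.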

Assay [14] in a line: Viability qHTS for inhibitors of the SERCaMP assay screened against the NCATS CANVASS Library (AID 1347400). Also: potency is read from the fitted curve at half-maximal effect; nearly all actives have a fitted effect of over 70% in size. The following applies: SH-SY5Y SERCaMP cells viability, CellTiter-Glo, 48 h. In short, it runs like this: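 CellTiter-Glo luminescence measured cytotoxicity after 48 h at 37C of compound treatment (11-point series). Cells were SH-SY5Y-GLuc SERCaMP MJH297 derivatives, seeded at 1000 per well 4 h beforehand.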

The nature of assay [15]: Redox Reaction Profiling qHTS: Assay Interference Panel against the NCATS CANVASS Library (AID 1347401). In short, it runs like this: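 Redox-cycling liability assessed as DTT-driven conversion of resazurin (5 uM, with 200 uM DTT, HEPES pH 7.3) to fluorescent resorufin. Fluorescence at 525/598 nm measured initially and after 15 min dark incubation.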

Cytochrome P450 2D6 (Homo sapiens), sequence (P10635 whole entry, looked up): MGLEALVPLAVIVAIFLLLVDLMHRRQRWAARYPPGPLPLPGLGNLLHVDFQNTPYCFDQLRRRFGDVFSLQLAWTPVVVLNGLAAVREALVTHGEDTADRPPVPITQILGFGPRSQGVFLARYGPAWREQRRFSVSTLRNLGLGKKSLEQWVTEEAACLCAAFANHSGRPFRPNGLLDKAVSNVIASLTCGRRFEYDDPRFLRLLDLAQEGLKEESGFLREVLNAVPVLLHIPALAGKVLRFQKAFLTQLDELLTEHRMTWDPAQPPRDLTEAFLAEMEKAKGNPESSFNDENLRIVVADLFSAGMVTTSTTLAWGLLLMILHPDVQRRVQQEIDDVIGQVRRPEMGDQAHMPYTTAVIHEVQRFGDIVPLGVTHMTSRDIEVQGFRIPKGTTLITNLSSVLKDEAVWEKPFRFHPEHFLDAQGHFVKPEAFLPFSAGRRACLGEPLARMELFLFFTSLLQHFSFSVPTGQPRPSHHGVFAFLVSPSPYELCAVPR
Cytochrome P450 2C9 (Homo sapiens), sequence (P11712 whole entry, looked up): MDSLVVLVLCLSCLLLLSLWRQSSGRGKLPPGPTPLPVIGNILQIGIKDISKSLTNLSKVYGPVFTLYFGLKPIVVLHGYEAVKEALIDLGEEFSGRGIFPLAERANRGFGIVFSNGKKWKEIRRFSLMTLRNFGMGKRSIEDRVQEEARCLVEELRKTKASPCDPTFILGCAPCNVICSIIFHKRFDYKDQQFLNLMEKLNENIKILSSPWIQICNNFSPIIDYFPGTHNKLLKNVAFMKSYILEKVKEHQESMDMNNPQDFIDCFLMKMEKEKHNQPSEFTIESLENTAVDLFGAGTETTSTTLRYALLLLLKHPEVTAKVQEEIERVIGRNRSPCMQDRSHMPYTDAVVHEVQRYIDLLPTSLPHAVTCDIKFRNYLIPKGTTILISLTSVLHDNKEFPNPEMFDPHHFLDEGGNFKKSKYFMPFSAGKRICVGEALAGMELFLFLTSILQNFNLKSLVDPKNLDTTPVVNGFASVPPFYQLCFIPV
Protein phosphatase 1D (Homo sapiens), sequence (O15297 whole entry, looked up): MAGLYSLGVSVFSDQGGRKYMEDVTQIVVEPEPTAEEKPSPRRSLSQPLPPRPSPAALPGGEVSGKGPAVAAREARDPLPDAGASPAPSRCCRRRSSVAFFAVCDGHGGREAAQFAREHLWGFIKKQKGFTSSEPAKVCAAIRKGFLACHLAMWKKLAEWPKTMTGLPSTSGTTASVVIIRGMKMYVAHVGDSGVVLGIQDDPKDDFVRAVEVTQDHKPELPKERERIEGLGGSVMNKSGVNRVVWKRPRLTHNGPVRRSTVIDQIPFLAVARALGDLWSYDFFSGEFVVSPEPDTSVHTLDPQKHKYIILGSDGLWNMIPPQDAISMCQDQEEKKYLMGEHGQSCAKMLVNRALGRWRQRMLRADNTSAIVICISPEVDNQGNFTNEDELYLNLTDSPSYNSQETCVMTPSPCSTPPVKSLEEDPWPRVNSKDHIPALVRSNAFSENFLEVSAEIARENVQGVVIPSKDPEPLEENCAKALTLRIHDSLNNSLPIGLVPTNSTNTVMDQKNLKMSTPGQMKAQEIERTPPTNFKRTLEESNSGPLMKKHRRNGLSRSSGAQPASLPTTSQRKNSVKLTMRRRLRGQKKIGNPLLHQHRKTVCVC
Cytochrome P450 3A4 (Homo sapiens), sequence (P08684 whole entry, looked up): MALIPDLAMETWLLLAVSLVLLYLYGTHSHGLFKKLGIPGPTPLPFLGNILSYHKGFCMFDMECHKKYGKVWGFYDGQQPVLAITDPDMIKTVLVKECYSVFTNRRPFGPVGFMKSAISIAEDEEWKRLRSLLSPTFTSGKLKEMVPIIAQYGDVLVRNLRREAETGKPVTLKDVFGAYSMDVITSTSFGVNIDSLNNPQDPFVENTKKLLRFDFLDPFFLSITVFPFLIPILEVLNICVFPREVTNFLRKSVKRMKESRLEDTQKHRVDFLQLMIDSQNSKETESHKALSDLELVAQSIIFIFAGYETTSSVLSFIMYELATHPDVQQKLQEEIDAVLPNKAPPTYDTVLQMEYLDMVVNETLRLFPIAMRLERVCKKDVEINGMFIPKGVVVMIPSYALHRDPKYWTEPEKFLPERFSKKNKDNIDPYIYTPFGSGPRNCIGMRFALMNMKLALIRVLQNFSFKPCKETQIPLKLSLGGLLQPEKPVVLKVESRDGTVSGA

As to `COc1ccc(Cl)c(Nc2nc3ccccc3nc2NS(=O)(=O)c2cccc(NC(=O)C(C)(C)N)c2)c1`, the Potency entry in [1] and in assay [2] was “inactive” throughout. In addition, the Potency in assay [3] was 2.68 µM (active); in assay [4] it was 3.65 µM (active) and 5.9 µM (active).
As for `CC[C@]1(O)CC2CN(CCc3c([nH]c4ccccc34)[C@@](C(=O)OC)(c3cc4c(cc3OC)N(C)[C@H]3[C@@](O)(C(=O)OC)[C@H](OC(C)=O)[C@]5(CC)C=CCN6CC[C@]43[C@@H]65)C2)C1` (some centres not stated), the result (in [5]; in assay [6]; in the assay with Papain (Carica papaya)) was inactive. Moreover, the Potency entry in assay [2] is “inactive”. In assay [4], the Potency was 57.8 nM (active) and 417 nM (active).
With `Cc1ccc(S(=O)(=O)Cc2nc(-c3ccc(C(=O)NCc4cccnc4)cc3)oc2C)cc1`, the Potency entry in [1], in assay [2] and in assay [7] was “inactive” each time. For the same compound, in assay [4], the Potency was 0.0132 µM (active).
As to `CC#CC(=O)N1CCC[C@H]1c1nc(-c2ccc(C(=O)Nc3ccccn3)cc2)c2c(N)nccn12`, the Potency entry in assay [1] and in [2] was “inactive” in each case.
As for `Cc1ccc(-c2ccc3c(ccc4sc5c(c43)NC[C@@H](C)NC5=O)n2)cn1`, in assay [1], the Potency was 18.6 µM (active). Also, the Potency entry in [2], in [7] and in assay [3] was “inactive” each time.
On to `CNC(=O)c1cc(Oc2ccc3nc(N[C@@H]4CCCC[C@H]4O)sc3c2)ccn1`, for which the Potency result in [1] and in [2] was “inactive” each time. In addition, the Potency in assay [7] was 16.9 µM (active); in assay [3] it was 8.49 µM (active).
With `Cc1cccc(Oc2cnc(=O)[nH]c2)c1`, the Potency result in assay [1], in [2], in assay [7], in assay [3] and in [4] was “inactive” each time.
In the case of `CC(C)c1cc(CNc2nc(Nc3cc(C4CC4)[nH]n3)cc(N3CCN(C)CC3)n2)on1`, the Potency in assay [1] is 0.523 µM (active); in assay [7], 2.68 µM (active); in assay [4], 64.9 nM (active) and 525 nM (active). Further, in [2], the Potency result was “inactive”.
As to `O=C(NCc1cccc(O)c1)Nc1nc(-c2ccncc2)cs1`, the Potency in assay [1] was 18.6 µM (active); in [7], 0.849 µM (active); in assay [3], 0.301 µM (active); in assay [4] it was 9.34 µM (active). The Potency result in assay [2] is “inactive”.
The like results for `CCO[C@@H]1OC(=O)C[C@@H]1NC(=O)[C@@H]1CCCN1C(=O)[C@@H](NC(=O)c1ccc(N)c(Cl)c1)C(C)(C)C` were, in that order, “inactive”, “inactive”, “inactive”, “inactive” and “inactive”.
The like results for `CCCN1CCN(c2ccc(C(=O)NC3(C(=O)NCC#N)CCCCC3)cc2)CC1` were, in that order, “inactive”, “inactive”, “inactive”, “inactive” and “inactive”.
As to `O=C(O)c1c(O)c(-c2ccccc2)nc2ccccc12`, the compound was called inactive in [8], in assay [10] and in assay [11]. Also, the Potency result in [9], in assay [2], in assay [12], in assay [7] and in assay [4] was “inactive” throughout.
`CCN1CCN(Cc2ccc(NC(=O)Nc3ccc(Oc4cc(NC)ncn4)cc3)cc2C(F)(F)F)CC1`: the Potency in assay [1] is 7.39 µM (active); in assay [7] it was 10.7 µM (active); in assay [4], 3.65 µM (active) and 2.35 µM (active). The Potency result in assay [2] and in assay [3] was “inactive” throughout.
With `Cc1ccc(NC(=O)c2ccc(CN3CC[C@H](N(C)C)C3)c(C(F)(F)F)c2)cc1Nc1nccc(-c2cncnc2)n1`, the Potency in [1] was 16.1 µM (active); in assay [13], 1.69 µM (active); in assay [4] it was 8.11 µM (active). For the same compound, the Potency entry in [2] was “inactive”.
On to `C=C1C(=O)O[C@H]2[C@H]1CC/C(C)=C/CC[C@@]1(C)O[C@@H]21`, for which the values for the Potency in [14] and in assay [4] were 13.5 µM (active) and 25.8 µM (active), respectively. Moreover, the call in assay [15] was inactive. The Potency entry in assay [2] is “inactive”.
With `CC(C)[C@@H](CS(=O)(=O)C(C)C)N1C(=O)[C@@](C)(CC(=O)O)C[C@H](c2cccc(Cl)c2)[C@H]1c1ccc(Cl)cc1`, the Potency entry in [1], in assay [2] and in assay [7] was “inactive” in each case. The Potency in assay [3] was 15.1 µM (active); in assay [4] it was 1.15 µM (active) and 833 nM (active).
On to `COc1cc2ncnc(Nc3cccc(Cl)c3F)c2cc1OC(=O)N1CCN(C)C[C@H]1C`, for which the Potency entry in assay [1] and in assay [2] was “inactive” in each case.
With `COc1ccc(N(C)c2nc(C)nc3ccccc23)cc1`, the Potency result in [1] and in assay [2] was “inactive” throughout. In addition, in assay [4], the Potency is 0.0132 µM (active).
For `CC1=C(CO)C(=O)O[C@@H]([C@@H](C)[C@H]2CC[C@H]3[C@@H]4C[C@H]5O[C@]56[C@@H](O)C=CC(=O)[C@]6(C)[C@H]4CC[C@]23C)C1`, the Potency in assay [1] was 0.466 µM (active); in assay [4], 448 nM (active) and 263 nM (active). In [2], the Potency entry was “inactive”.
`COCCN1CCN(Cc2ccc(-c3n[nH]c4c3C(=O)c3c(NC(=O)NN5CCOCC5)cccc3-4)cc2)CC1`: the Potency is 0.208 µM (active) in [1]; 2.13 µM (active) in assay [3]; 45.9 nM (active) and 59 nM (active) in assay [4]. Further, the Potency result in assay [2] was “inactive”.
For `NC[C@@](O)(c1ccc(Cl)cc1)c1ccc(-c2cn[nH]c2)cc1`, the Potency in assay [1] was 7.39 µM (active); in assay [3] it was 1.2 µM (active); in [4] it was 6.49 µM (active) and 5.25 µM (active). In addition, in assay [2], the Potency entry is “inactive”.
Regarding `CN(C)C/C=C/C(=O)Nc1cccc(C(=O)Nc2cccc(Nc3ncc(Cl)c(-c4c[nH]c5ccccc45)n3)c2)c1`, the Potency in [1] was 0.658 µM (active); in assay [4], 64.9 nM (active) and 148 nM (active). Moreover, the Potency entry in assay [2] was “inactive”.

The record behind these values is PubChem BioAssay (NCATS).
